Assay results published in PubChem BioAssay (NCI).
This is part of a sample that, as a whole, favours compounds with a hit. Of some 83,000 tested, about 20% had one in any assay.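 Compound tested at a single concentration for 48 hours in 96-well plates; a percent growth value below 10 was scored as active.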 Unmarked numbers belong to inactive results. The source made the active and inactive calls.

Columns and labels:
Assay in all cases: NCI-60 one-dose screen, 48 h (100 = growth as untreated, 0 = no growth, -100 = all killed)
Conditions in all cases: 10 µM unless noted
SK-MEL-2 melanoma = system: SK-MEL-2 melanoma
EKVX NSCLC = system: EKVX NSCLC
SN12C renal = system: SN12C renal
TK-10 renal = system: TK-10 renal
ACHN renal = system: ACHN renal
CAKI-1 renal = system: CAKI-1 renal
A498 renal = system: A498 renal
CCRF-CEM leukemia = system: CCRF-CEM leukemia
MOLT-4 leukemia = system: MOLT-4 leukemia
SR leukemia = system: SR leukemia
RPMI-8226 leukemia = system: RPMI-8226 leukemia
OVCAR-8 ovarian = system: OVCAR-8 ovarian
OVCAR-5 ovarian = system: OVCAR-5 ovarian
OVCAR-4 ovarian = system: OVCAR-4 ovarian
SK-OV-3 ovarian = system: SK-OV-3 ovarian
IGROV1 ovarian = system: IGROV1 ovarian
OVCAR-3 ovarian = system: OVCAR-3 ovarian
HS 578T breast = system: HS 578T breast
NCI/ADR-RES ovarian = system: NCI/ADR-RES ovarian
UO-31 renal = system: UO-31 renal

Row | SMILES | growth (SK-MEL-2 melanoma) | growth (EKVX NSCLC) [%] | growth (SN12C renal) | growth (TK-10 renal) [%] | growth (ACHN renal) [%] | growth (CAKI-1 renal) | growth (A498 renal) [%] | growth (CCRF-CEM leukemia) | growth (MOLT-4 leukemia) | growth (SR leukemia) | growth (RPMI-8226 leukemia) | growth (OVCAR-8 ovarian) | growth (OVCAR-5 ovarian) [%] | growth (OVCAR-4 ovarian) [%] | growth (SK-OV-3 ovarian) | growth (IGROV1 ovarian) | growth (OVCAR-3 ovarian) | growth (HS 578T breast) [%] | growth (NCI/ADR-RES ovarian) | growth (UO-31 renal) [%]
1 | COc1ccc(C2CC(=O)c3c(nc4ccc(Cl)cc4c3N)C2)cc1 (stereo not given) | 118% | 97.6 | 101% | 80.6 | 105 | 88.5% | 100 | 91.6% | 95.1% | 88.7% | 103% | 107% | 95.4 | 102 | 117% | 99.7% | 112% | 115 | 105% | 
2 | Cc1ccc(-c2nc([P+](c3ccccc3)(c3ccccc3)c3ccccc3)c(N3CCOCC3)o2)cc1 | -18.7% (active) | 17.6 | 1.43% (active) | 20.8 |  |  |  | 8.32% (active) | -8.12% (active) | 5.72% (active) | -24.2% (active) | 3.78% (active) | 18.9 | 12.3 | -43.9% (active) | 1.46% (active) | -0.275% (active) | 16.8 | 86% | 12
3 | O=C(N/N=C\c1c(O)ccc2ccccc12)C1CC1 | 35.1% | 32.1 | 66.5% | 78.1 | 23.6 | 2.09% (active) | 102 | 11.9% | 9.27% (active) | 18.3% | 40.4% | 33.1% |  |  | 44.9% | 24.3% | 1.02% (active) | 74.6 | 9.42% (active) | 
4 | Cn1cc(-c2nc(-c3c[nH]c4ncccc34)cs2)c2cc(Cl)ccc21 | 60.4% | 41.8 | 54% | 43.1 | 30 | 36.5% | 74.7 | 33.8% | 37.9% |  | 34.2% | 63.2% | 60.3 |  | 71.7% | 46.3% | 69.9% | 61.6 | 44.7% | 
